This is part of a sample that, as a whole, favours compounds with a hit. Of some 79,000 tested, about 15% had one in any assay. Calls of active or inactive are those of the source. Rule as the data show it: active = growth inhibition above about 70%; inactive = the rest.
Tests used:
[1] = NCI Yeast Anticancer Drug Screen. Data for the mec2-1 strain (AID 157); settings: S. cerevisiae mec2-1 strain, active compounds read high
How it was run: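 Using mec2-1 yeast: add compound, measure growth, express inhibition versus vehicle-treated cultures.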

[2] = NCI Yeast Anticancer Drug Screen. Data for the rad14 strain (AID 159);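 also: 0% = growth of vehicle-treated control cultures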; settings: S. cerevisiae rad14 strain growth inhibition, active compounds read high
How it was run: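 Readout: yeast growth inhibition, referenced to vehicle-only cultures. Strain bears a defined alteration in DNA damage repair.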

[3] = NCI Yeast Anticancer Drug Screen. Data for the sgs1 mgt1 strain (AID 161);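 also: 0% = growth of cultures given vehicle only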; settings: S. cerevisiae sgs1 mgt1 strain, active compounds read high
How it was run: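 Yeast cells carrying a defined DNA-repair defect were exposed to test compounds. Growth inhibition was measured relative to vehicle-treated controls.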

[4] = NCI Yeast Anticancer Drug Screen. Data for the CLN2oe strain (AID 163);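 also: 0% = growth of vehicle-only control cultures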; settings: S. cerevisiae CLN2oe strain, active compounds read high
How it was run: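 Whole-cell yeast growth assay. A strain engineered for altered cell-cycle control received compound, and inhibition relative to vehicle-treated cultures was recorded.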

[5] = NCI Yeast Anticancer Drug Screen. Data for the cln2 rad14 strain (AID 165);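 also: 0% = growth equal to vehicle treated cultures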; settings: S. cerevisiae cln2 rad14 strain, active compounds read high
How it was run: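 Yeast strain cln2 rad14, bearing defects in cell cycle control and DNA repair, serves as the test system; values reflect growth inhibition compared with vehicle.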

[6] = NCI Yeast Anticancer Drug Screen. Data for the bub3 strain (AID 167); settings: S. cerevisiae bub3 mutant strain, active compounds read high
How it was run: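 Part of a panel of yeast mutants defective in DNA damage repair or cell cycle regulation. Each strain is grown with compound, and inhibition is calculated relative to solvent-treated cultures.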

[7] = NCI Yeast Anticancer Drug Screen. Data for the wt2 strain (AID 169);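 also: 0% = growth of vehicle-treated yeast cultures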; settings: S. cerevisiae wt2 strain growth inhibition, active compounds read high
How it was run: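 Treated yeast vs. vehicle-treated yeast: growth inhibition determined.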

[8] = NCI Yeast Anticancer Drug Screen. Data for the mlh1 strain (AID 171);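 also: 0% = growth of vehicle-treated control cultures of the same strain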; settings: S. cerevisiae mlh1 strain growth inhibition, active compounds read high
How it was run: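 A yeast strain with a defined genetic lesion serves as the test organism. Cultures receive compound or vehicle, and growth is measured.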

[9] = NCI Yeast Anticancer Drug Screen. Data for the sgs1 strain (AID 173);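 also: 0% = growth of vehicle-only control cultures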; settings: S. cerevisiae sgs1 mutant, active compounds read high
How it was run: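 A genetically defined yeast mutant is incubated with the test compound, and its growth is compared to that of the same strain given vehicle.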

[10] = NCI Yeast Anticancer Drug Screen. Data for the mlh1 rad18 strain (AID 175); settings: S. cerevisiae mlh1 rad18 strain growth inhibition, active compounds read high
How it was run: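 Steps: expose repair-defective yeast to compound; measure growth; express inhibition against vehicle-treated controls.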

[11] = NCI Yeast Anticancer Drug Screen. Data for the rad18 strain (AID 177); settings: S. cerevisiae rad18 mutant growth inhibition, active compounds read high
How it was run: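 Measured value is growth inhibition of a yeast strain bearing a DNA repair alteration, referenced to vehicle-treated cells.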

[12] = NCI Yeast Anticancer Drug Screen. Data for the rad52 strain (AID 147);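 also: 0% = growth of vehicle-treated control cultures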; settings: S. cerevisiae rad52 mutant growth inhibition, active compounds read high
How it was run: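 Here a repair-compromised yeast strain receives each compound; its growth is then quantified and normalised to vehicle-only controls.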

[13] = NCI Yeast Anticancer Drug Screen. Data for the wt1 strain (AID 149);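 also: 0% = growth of vehicle-treated wt1 cultures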; settings: S. cerevisiae wt1 strain (SPY 50644) growth inhibition, active compounds read high
How it was run: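 The wt1 strain was treated with compounds, and growth was compared with vehicle-treated cultures to give inhibition.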

[14] = NCI Yeast Anticancer Drug Screen. Data for the rad50EPP+ strain (AID 151);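 also: 0% = growth of vehicle-treated control cultures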; settings: S. cerevisiae rad50 mutant strain, active compounds read high
How it was run: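 Read-out is yeast growth inhibition relative to vehicle; cells used were the rad50EPP+ strain.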

[15] = NCI Yeast Anticancer Drug Screen. Data for the mgt1 strain (AID 153); settings: S. cerevisiae mgt1 mutant growth inhibition, active compounds read high
How it was run: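 Measured: inhibition of mgt1 yeast growth by compound, normalized to vehicle-treated cultures.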

[16] = NCI Yeast Anticancer Drug Screen. Data for the rad50 strain (AID 155);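 also: 0% = growth of vehicle-only cultures of the same strain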; settings: S. cerevisiae rad50 strain growth inhibition, active compounds read high
How it was run: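 Cells are treated with compound, grown, and their growth is then scored against vehicle-only cultures of the same repair-deficient yeast strain.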

[17] = at 5.0 µM (retest, dose inferred, filed as 0.5)
[18] = at 50.0 µM (retest, dose inferred, filed as 5.0)

Measured: growth inhibition

Cc1cc(N=C2C=CC(=[N+](C)C)C=C2)c(N)cc1N
active: [1]; [18] 70% | [2]; at 100.0 µM 70% | [6]; at 100.0 µM 75%
inactive: [1]; [17] 50% | [1]; at 11.0 µM -3% | [1]; at 33.0 µM 23% | [1]; at 50.0 µM 45.3% | [1]; at 100.0 µM 59% | [2]; at 1.2 µM -20% | [2]; at 3.7 µM -19% | [2]; at 11.0 µM 8% | [2]; at 33.0 µM 46% | [3]; [17] -18% | [3]; [18] 65% | [3]; at 50.0 µM 63.8% | [4]; at 1.2 µM 35% | [4]; at 3.7 µM 35% | [4]; at 11.0 µM 32% | [4]; at 33.0 µM 28% | [4]; at 100.0 µM 67% | [5]; [17] 59% | [5]; [18] 57% | [5]; at 50.0 µM 39.7% | [6]; at 1.2 µM 4% | [6]; at 3.7 µM 7% | [6]; [17] 31% | [6]; at 11.0 µM 34% | [6]; at 33.0 µM 54% | [6]; [18] 21% | [6]; at 50.0 µM 62.6% | [7]; at 1.2 µM -9% | [7]; at 3.7 µM 22% | [7]; at 11.0 µM -15% | [7]; at 33.0 µM 22% | [7]; at 100.0 µM 62% | [8]; at 1.2 µM 1% | [8]; at 3.7 µM 2% | [8]; at 11.0 µM -2% | [8]; at 33.0 µM 31% | [8]; at 100.0 µM 61% | [9]; at 1.2 µM -27% | [9]; at 3.7 µM -25% | [9]; at 11.0 µM 1% | [9]; at 33.0 µM 33% | [9]; at 100.0 µM 61% | [10]; [17] 28% | [10]; [18] 56% | [10]; at 50.0 µM 53.5% | [11]; at 1.2 µM -2% | [11]; at 3.7 µM -4% | [11]; at 11.0 µM 7% | [11]; at 33.0 µM 21% | [11]; at 100.0 µM 61%

CCOC(=O)[C@]1(Br)CC[C@@]1(Br)C(=O)OCC
active: [12]; at 33.0 µM 95% | [12]; at 100.0 µM 97% | [13]; at 33.0 µM 98% | [13]; at 100.0 µM 99% | [14]; at 33.0 µM 75% | [14]; at 100.0 µM 94% | [15]; at 33.0 µM 96% | [15]; at 100.0 µM 100% | [16]; at 33.0 µM 94% | [16]; at 50.0 µM 89% | [16]; at 100.0 µM 98% | [1]; at 33.0 µM 97% | [1]; [18] 80% | [1]; at 50.0 µM 93.1% | [1]; at 100.0 µM 99% | [2]; at 33.0 µM 94% | [2]; at 100.0 µM 99% | [3]; at 50.0 µM 91.8% | [4]; at 33.0 µM 91% | [4]; at 100.0 µM 99% | [5]; at 50.0 µM 87.3% | [6]; at 33.0 µM 81% | [6]; at 50.0 µM 91.4% | [6]; at 100.0 µM 96% | [7]; at 33.0 µM 98% | [7]; at 100.0 µM 100% | [8]; at 33.0 µM 97% | [8]; at 100.0 µM 99% | [9]; at 33.0 µM 96% | [9]; at 100.0 µM 99% | [10]; [18] 93% | [10]; at 50.0 µM 91% | [11]; at 33.0 µM 93% | [11]; at 100.0 µM 99%
inactive: [12]; at 1.2 µM -78% | [12]; at 3.7 µM -24% | [12]; at 11.0 µM 31% | [13]; at 1.2 µM -44% | [13]; at 3.7 µM -33% | [13]; at 11.0 µM -3% | [14]; at 1.2 µM -13% | [14]; at 3.7 µM -6% | [14]; at 11.0 µM 29% | [15]; at 1.2 µM -23% | [15]; at 3.7 µM -23% | [15]; at 11.0 µM 23% | [16]; at 1.2 µM -8% | [16]; at 3.7 µM 7% | [16]; [17] 26% | [16]; at 11.0 µM 23% | [16]; [18] 67% | [1]; at 1.2 µM -38% | [1]; at 3.7 µM -25% | [1]; [17] 29% | [1]; at 11.0 µM 27% | [2]; at 1.2 µM -53% | [2]; at 3.7 µM -31% | [2]; at 11.0 µM 14% | [3]; [17] -7% | [3]; [18] -36% | [4]; at 1.2 µM -3% | [4]; at 3.7 µM 15% | [4]; at 11.0 µM 15% | [5]; [17] -7% | [5]; [18] -76% | [6]; at 1.2 µM -38% | [6]; at 3.7 µM -44% | [6]; [17] 2% | [6]; at 11.0 µM -19% | [6]; [18] -38% | [7]; at 1.2 µM -67% | [7]; at 3.7 µM -48% | [7]; at 11.0 µM 6% | [8]; at 1.2 µM -37% | [8]; at 3.7 µM -29% | [8]; at 11.0 µM 35% | [9]; at 1.2 µM -27% | [9]; at 3.7 µM -22% | [9]; at 11.0 µM 43% | [10]; [17] 57% | [11]; at 1.2 µM -58% | [11]; at 3.7 µM -43% | [11]; at 11.0 µM 8%

Cn1ncc2cc3c(Nc4ccc(Cl)cc4)cccc3nc21
active: [12]; at 100.0 µM 96% | [16]; [18] 83% | [16]; at 100.0 µM 95%
inactive: [12]; at 1.2 µM 2% | [12]; at 3.7 µM 2% | [12]; at 11.0 µM 6% | [12]; at 33.0 µM 39% | [13]; at 1.2 µM 0% | [13]; at 3.7 µM -2% | [13]; at 11.0 µM -2% | [13]; at 33.0 µM 0% | [13]; at 100.0 µM 12% | [14]; at 1.2 µM 0% | [14]; at 3.7 µM 1% | [14]; at 11.0 µM 2% | [14]; at 33.0 µM 7% | [14]; at 100.0 µM 36% | [15]; at 1.2 µM -1% | [15]; at 3.7 µM 0% | [15]; at 11.0 µM -4% | [15]; at 33.0 µM -3% | [15]; at 100.0 µM 9% | [16]; at 1.2 µM 2% | [16]; at 3.7 µM 5% | [16]; [17] 25% | [16]; at 11.0 µM 10% | [16]; at 33.0 µM 42% | [16]; at 50.0 µM 59.9% | [1]; at 1.2 µM -5% | [1]; at 3.7 µM -7% | [1]; [17] 0% | [1]; at 11.0 µM -3% | [1]; at 33.0 µM -4% | [1]; [18] 5% | [1]; at 50.0 µM 8.6% | [1]; at 100.0 µM 6% | [2]; at 1.2 µM -2% | [2]; at 3.7 µM -2% | [2]; at 11.0 µM -3% | [2]; at 33.0 µM -3% | [2]; at 100.0 µM 29% | [3]; [17] -1% | [3]; [18] -2% | [3]; at 50.0 µM -10.4% | [4]; at 1.2 µM -5% | [4]; at 3.7 µM -4% | [4]; at 11.0 µM -5% | [4]; at 33.0 µM -3% | [4]; at 100.0 µM -6% | [5]; [17] -11% | [5]; [18] 1% | [5]; at 50.0 µM -6% | [6]; at 1.2 µM -3% | [6]; at 3.7 µM -5% | [6]; [17] -7% | [6]; at 11.0 µM -7% | [6]; at 33.0 µM -11% | [6]; [18] 1% | [6]; at 50.0 µM 44.6% | [6]; at 100.0 µM -7% | [7]; at 1.2 µM -1% | [7]; at 3.7 µM -2% | [7]; at 11.0 µM -2% | [7]; at 33.0 µM -2% | [7]; at 100.0 µM 20% | [8]; at 1.2 µM 0% | [8]; at 3.7 µM -4% | [8]; at 11.0 µM -2% | [8]; at 33.0 µM -2% | [8]; at 100.0 µM 26% | [9]; at 1.2 µM -2% | [9]; at 3.7 µM -2% | [9]; at 11.0 µM -3% | [9]; at 33.0 µM 0% | [9]; at 100.0 µM 42% | [10]; [17] -2% | [10]; [18] 7% | [10]; at 50.0 µM 2.05%

— PubChem BioAssay (NCI)
